The nature of test [1]: inhibitors of TNFa-induced NFkB p65 translocation, primary screen, imaging, HUVEC, MLSMR starter and 10KST1 sets (AID 438).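 Further: compound added about 3h40 before a 20 min TNFalpha stimulation.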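 On inhibition: signal is the nuclear over cytoplasmic p65 intensity ratio per well.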 As to conditions: HUVEC TNFa-induced p65 nuclear translocation; cell count: measured here: nuclei count (cytotoxicity indicator), at 2.08 µM; inhibition: at 2 µM, stronger effect = higher value, 0% TNFa-plus-vehicle, 100% no-TNFa wells.
Test [2] in a line: reduction of polyQ htt aggregates in cells – imaging, exon1htt(103Q)mCFP cells, high-content imaging, primary screen (AID 483;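 active means visual image review flags a hit and inhibition of aggregation exceeds 20%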;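 further: compound exposure lasted 3 days before fixation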;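 on nuclei count: percent of the per-plate median nuclei count of sample wells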). As to conditions: exon1htt(103Q)mCFP cell line, aggregate imaging, at 2 µM; inhibition of aggregation: stronger effect = higher value; nuclei count: measured here: cell count, toxicity.
A short description of test [3]: endothelial E-selectin expression blockers – imaging, HUVEC, immunofluorescence, MLSMR starter and 10KST1 sets, primary screen (AID 487;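 active means visually confirmed hit in the image check and inhibition above 20%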;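 on inhibition: signal is fraction of cell area covered by stained E-selectin grains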;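 on nuclei count: 100% = median nuclei count of all wells on the same plate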). Conditions: HUVEC TNFalpha-induced E-selectin immunofluorescence imaging, at 2 µM; inhibition: stronger effect = higher value; nuclei count: measured here: cell number, toxicity.
Test [4] addresses Voltage-gated potassium channel subunit beta-2 (Rattus norvegicus) (UniProt P62483). Nature of the test: inhibitors of rat Kvbeta2 reductase activity – biochemical, NADPH fluorescence, primary screen (AID 622;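 active means fluorescence slope higher than the sample average by over 3 SD, cut at about -0.22 in these data, passing the limit was not always enough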;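 further: slope of raw intensity against log time taken from 70 to 1610 s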). Conditions: recombinant KvBeta, 4-cyanobenzaldehyde reduction, at 10 µM, stronger effect = higher value.
For test [5] the target is unchanged. Nature of the test: enhancers of rat Kvbeta2 NADPH turnover – biochemical, NADPH fluorescence, primary screen (AID 623;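 active means NADPH fluorescence slope more negative than the mean of all samples by about 3 SD, 99.7% confidence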;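 further: fluorescence intensity change per second fitted from 20 to 320 s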). As to conditions: Recombinant KvBeta, NADPH fluorescence decrease slope, 10 min; at 10 µM; stronger effect = lower value.
The target of test [6] is Alpha-2C adrenergic receptor (Homo sapiens) (UniProt P18825). In words: compounds altering alpha2C-coupled GIRK flux – cell-based, HEK293 alpha2C/GIRK1/2, thallium flux, primary screen (AID 624;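 active means fluorescence slope after compound addition differing from the mean of all screened samples at 99.7% confidence, in either direction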;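 further: slope of fluorescence ratio to pre-addition baseline per second over 15 to 24 s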). Conditions: thallium flux BTC fluorescence, at 10 µM, actives lie on both sides.
A short description of test [7]: blockers of RIG-like receptor reporter activation – cell-based, Sendai virus stimulus, luciferase, 10K MLSCN set, TLR/RLR signaling modifier project, primary screen (AID 602276;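 active means inhibition at or above 50% at 10 µM; inactive means inhibition below 50%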;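 further: firefly luciferase from ISG56 promoter only with Renilla not read in this screen; 0% = Sendai virus plus DMSO and 100% = medium plus DMSO without virus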). As to conditions: HEK293 RL24 IRF3 luciferase reporter, at 10 µM, stronger effect = higher value. On the technique in general: In a reporter assay the amount or activity of a reporter protein is the signal.

Test [8] can be described thus: TLR3 IRF3 reporter activation blockers – cell-based, poly I:C stimulus, luciferase, 10K MLSCN set, primary screen (AID 602277;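 active means inhibition of the reporter signal at or above 50%; inactive means inhibition below 50%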). Conditions: HEK293-TLR3 RL24 IRF3 luciferase reporter, at 10 µM, stronger effect = higher value.

The structures appear in SMILES notation. Active and inactive are the calls of the source.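 How the source made its calls, unless noted: active means inhibition above 20% together with a positive visual image hit; inconclusive means visual image hit but inhibition not above 20%; inactive means no visual image hit.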

Sequence of Alpha-2C adrenergic receptor (Homo sapiens) (P18825 whole entry, looked up): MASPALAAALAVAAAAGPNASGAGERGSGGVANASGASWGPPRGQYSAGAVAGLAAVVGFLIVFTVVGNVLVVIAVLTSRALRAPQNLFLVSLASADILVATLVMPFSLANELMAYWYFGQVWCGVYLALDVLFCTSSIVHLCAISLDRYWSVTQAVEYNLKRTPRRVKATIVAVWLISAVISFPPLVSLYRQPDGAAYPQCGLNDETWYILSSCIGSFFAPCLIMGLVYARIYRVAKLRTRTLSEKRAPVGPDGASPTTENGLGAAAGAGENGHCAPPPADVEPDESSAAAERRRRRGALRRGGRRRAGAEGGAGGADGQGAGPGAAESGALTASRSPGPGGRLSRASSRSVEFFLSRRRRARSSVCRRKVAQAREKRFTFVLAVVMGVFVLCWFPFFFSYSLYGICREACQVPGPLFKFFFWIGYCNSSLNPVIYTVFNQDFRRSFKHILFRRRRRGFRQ
Sequence of Voltage-gated potassium channel subunit beta-2 (Rattus norvegicus) (P62483 whole entry, looked up): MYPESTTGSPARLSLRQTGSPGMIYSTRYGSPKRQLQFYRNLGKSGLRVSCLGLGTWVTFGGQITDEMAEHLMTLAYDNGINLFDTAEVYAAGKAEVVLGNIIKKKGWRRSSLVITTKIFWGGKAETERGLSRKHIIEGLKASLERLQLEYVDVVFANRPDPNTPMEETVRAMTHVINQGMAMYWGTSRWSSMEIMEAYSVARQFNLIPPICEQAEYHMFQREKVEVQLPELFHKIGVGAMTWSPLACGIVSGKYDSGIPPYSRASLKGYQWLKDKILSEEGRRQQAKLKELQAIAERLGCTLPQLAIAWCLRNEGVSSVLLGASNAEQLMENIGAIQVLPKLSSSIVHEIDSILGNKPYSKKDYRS

In the case of `Cc1cc2ccccc2c(=O)n1CC(=O)Nc1ccc2c(c1)OCO2`, the cell count in test [1] stood at 455. Further, the inhibition (commonly the relative decrease from the control value, in per cent) in test [1] is 0% (inactive); in test [3], -85.2% (inactive); in test [7], 2.31% (inactive); in test [8] it was 23.9% (inactive). Also, in test [2], the inhibition of aggregation was -12.3% (inactive). Further, the nuclei count in test [2] is 108%; in test [3], 109%. In addition, the fluorescence slope in test [4] was -0.48 (inactive). For the same compound, the NADPH fluorescence slope in test [5] was -2.6e-05 (inactive). Moreover, the slope in test [6] was 0.00487 (inactive).

Regarding `CSc1nc(N)nc(SCCS(=O)(=O)c2ccc(Cl)cc2)c1C#N`, the cell count in test [1] stood at 401. Moreover, the inhibition in test [1] was 2.8% (inactive); in test [3] it was -48% (inactive); in test [7], 5.62% (inactive); in test [8], 12.8% (inactive). Moreover, the inhibition of aggregation in test [2] is 24.9% (inactive). Also, the nuclei count stood at 95.8% in test [2] and 113% in test [3]. In test [4], the fluorescence slope was -0.442 (inactive). The NADPH fluorescence slope in test [5] was -2.1e-05 (inactive). Also, the slope in test [6] was 0.00602 (inactive).

`CC1=C(C(=O)Nc2ccccc2)C(c2ccccn2)n2nc(CCCO)nc2N1` (centres undefined): in test [1], the cell count worked out at 662. For the same compound, the inhibition in test [1] is 6.2% (inactive); in test [3] it was -8.5% (inactive); in test [7], 9.62% (inactive); in test [8], 29.7% (inactive). Besides, the inhibition of aggregation in test [2] is 13.8% (inactive). For the same compound, the nuclei count in test [2] stood at 93.5%; in test [3] it was 116%. The fluorescence slope in test [4] was -0.532 (inactive). Moreover, the NADPH fluorescence slope in test [5] was -2.2e-05 (inactive). In addition, the slope in test [6] was 0.00679 (inactive).

As to `CCS(=O)(=O)N1CCC(C(=O)NCCc2ccc(C)cc2)CC1`, the cell count in test [1] worked out at 646. Moreover, the inhibition in test [1] was -10.6% (inactive); in test [3], -178% (inactive); in test [7], -2.06% (inactive); in test [8] it was 10.2% (inactive). Further, in test [2], the inhibition of aggregation is 2.7% (inactive). Besides, the nuclei count in test [2] is 81.2%; in test [3], 136%. The fluorescence slope in test [4] is -0.596 (inactive). Moreover, the NADPH fluorescence slope in test [5] is 1.4e-05 (inactive). Besides, the slope in test [6] was 0.00666 (inactive).

For the compound `CCCN1CCN(CCCNC(=O)Cn2ncc3c4ccccc4n(C)c3c2=O)CC1`, in test [1], the cell count came out at 509. Also, the inhibition was -3% (inactive) in test [1], -61.4% (inactive) in test [3], -2.18% (inactive) in test [7] and 34.8% (inactive) in test [8]. In addition, the inhibition of aggregation in test [2] was -2.1% (inactive). Further, the nuclei count is 101% in test [2] and 110% in test [3]. Further, the fluorescence slope in test [4] was -0.615 (inactive). In addition, the NADPH fluorescence slope in test [5] is 2.2e-07 (inactive). For the same compound, the slope in test [6] was 0.00665 (inactive).

For the compound `CC(C)c1nnc(NC(=O)c2ccc(N3C(=O)CCC3=O)cc2)s1`, in test [1], the cell count was found to be 627. Besides, the inhibition is -8% (inactive) in test [1], -36.4% (inactive) in test [3], 4.17% (inactive) in test [7] and -7.88% (inactive) in test [8]. The inhibition of aggregation in test [2] is 13.9% (inactive). Moreover, the results for the nuclei count in test [2] and in test [3] were 110% and 119%, respectively. Besides, the fluorescence slope in test [4] was -0.407 (inactive). Also, in test [5], the NADPH fluorescence slope is 9.4e-07 (inactive). In test [6], the slope was 0.00608 (inactive).

`COc1ccc(-c2nnc(SCC(=O)Nc3ccc(Cl)cc3)n2C)cc1`: in test [1], the cell count was determined as 327. The inhibition is -5.5% (inactive) in test [1], -77.8% (inactive) in test [3], -16% (inactive) in test [7] and -1.71% (inactive) in test [8]. In test [2], the inhibition of aggregation is -26.9% (inactive). In addition, the nuclei count in test [2] worked out at 139%; in test [3], 122%. Further, in test [4], the fluorescence slope is -0.462 (inactive). Also, the NADPH fluorescence slope in test [5] is 3.4e-05 (inactive). In test [6], the slope was 0.00817 (inactive).

With `Cn1c(-c2ccccc2)cc(=O)c2ccccc21`, in test [1], the cell count was 419. Also, the inhibition in test [1] was -3.8% (inactive); in test [3] it was -39.8% (inactive); in test [7] it was 9.11% (inactive); in test [8], 16.3% (inactive). Moreover, the inhibition of aggregation in test [2] is 2.5% (inactive). The results for the nuclei count in test [2] and in test [3] were 92.7% and 118%, respectively. Besides, the fluorescence slope in test [4] was -0.457 (inactive). In test [5], the NADPH fluorescence slope was 3.9e-05 (inactive). Moreover, in test [6], the slope is 0.00556 (inactive).

As to `CCC1CCCCN1CCCNC(=O)CC1Oc2ccc(C)cc2NC1=O` (centres undefined), the cell count in test [1] came to 810. Also, the inhibition in test [1] was -1.8% (inactive); in test [3] it was -71% (inactive); in test [7], 5.08% (inactive); in test [8], 29.6% (inactive). Further, the inhibition of aggregation in test [2] is 13.7% (inactive). Besides, the nuclei count stood at 105% in test [2] and 107% in test [3]. Further, in test [4], the fluorescence slope is -0.499 (inactive). Moreover, the NADPH fluorescence slope in test [5] was -3.5e-05 (inactive). The slope in test [6] is 0.00565 (inactive).

With `COc1cc(S(=O)(=O)N(C)C)ccc1F`, in test [1], the cell count is 333. The inhibition in test [1] was -4.5% (inactive); in test [3] it was -114% (inactive); in test [7], 17.1% (inactive); in test [8] it was 9.1% (inactive). Moreover, the inhibition of aggregation in test [2] is 5.9% (inactive). In addition, the figures for the nuclei count in test [2] and in test [3] were 87.4% and 116%, respectively. Moreover, in test [4], the fluorescence slope is -0.413 (inactive). Also, the NADPH fluorescence slope in test [5] was -5e-05 (inactive). Further, in test [6], the slope was 0.00561 (inactive).

On to `CCOc1ccc(NC(=O)C(C)Sc2nnc(C)n2C)cc1` (centres undefined), for which, in test [1], the cell count is 574. Further, the inhibition in test [1] is -9.5% (inactive); in test [3] it was -33.5% (inactive); in test [7], -2.49% (inactive); in test [8], 20.8% (inactive). The inhibition of aggregation in test [2] is 19.3% (inactive). The values for the nuclei count in test [2] and in test [3] were 74.5% and 119%, respectively. Also, in test [4], the fluorescence slope was -0.591 (inactive). In test [5], the NADPH fluorescence slope was -1.5e-05 (inactive). Further, the slope in test [6] was 0.00656 (inactive).

For `Cn1c(=O)c2nc(Cl)n(Cc3ccc(Cl)cc3Cl)c2n(C)c1=O`, in test [1], the cell count turned out to be 719. Moreover, the inhibition in test [1] is -22.4% (inactive); in test [3] it was -7.8% (inactive); in test [7], 21.4% (inactive); in test [8] it was 23.2% (inactive). Moreover, the inhibition of aggregation in test [2] is 11.5% (inactive). For the same compound, the nuclei count worked out at 89.6% in test [2] and 110% in test [3]. Moreover, the fluorescence slope in test [4] is -0.514 (inactive). For the same compound, in test [5], the NADPH fluorescence slope was -4.5e-05 (inactive). Further, in test [6], the slope was 0.00452 (inactive).

Turning to `Cc1ccc(-c2cc(C(=O)O)n[nH]2)o1`, in test [1], the cell count was determined as 358. Further, the inhibition is 1% (inactive) in test [1], -1.4% (inactive) in test [3], 9.01% (inactive) in test [7] and 14.9% (inactive) in test [8]. Moreover, in test [2], the inhibition of aggregation is 3.3% (inactive). Also, the nuclei count in test [2] was 101%; in test [3], 97.7%. In test [4], the fluorescence slope was -0.612 (inactive). For the same compound, the NADPH fluorescence slope in test [5] is 4.6e-05 (inactive). For the same compound, in test [6], the slope is 0.00603 (inactive).

As to `O=C(COC(=O)c1cc(-c2ccco2)nc2ccccc12)NCc1ccc2c(c1)OCO2`, the cell count in test [1] turned out to be 349. For the same compound, the inhibition is -18.2% (inactive) in test [1], 3.4% (inactive) in test [3], 2.9% (inactive) in test [7] and 11.8% (inactive) in test [8]. For the same compound, in test [2], the inhibition of aggregation was -7.7% (inactive). Besides, the nuclei count is 54% in test [2] and 108% in test [3]. Further, the fluorescence slope in test [4] is -0.407 (inactive). In test [5], the NADPH fluorescence slope is -1.1e-05 (inactive). The slope in test [6] is 0.00558 (inactive).

Values taken from PubChem BioAssay.
